“And” between values parts separate entries of the source, which are not always exact repeats. Equal entries are not always repeated. The panel holds about 83,000 compounds, 20% with a hit somewhere; the sample as a whole holds those more often.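 For each line, cells grew in 96-well plates with the test compound present at a single concentration for 48 hours.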 A number with no mark means an inactive call. The source made the active and inactive calls. How the source made its calls: active means growth percent below 10; inactive means the rest.
Each compound was assayed on T-47D breast (assay: NCI-60 one-dose screen, 48 h (100 = growth as untreated, 0 = no growth, -100 = all killed)). Settings: 10 µM unless noted.

Structure (SMILES) | growth
N#Cc1cc(-c2ccc3ncnc(N4CCc5cc(F)c(Cl)cc54)c3c2)cnc1N | 25.8%
Cn1cc(Nc2ncnc(-c3ccc(N4CCCC4)c(C#N)c3)n2)cn1 | 84.9%
CN(C)CCCc1ccc(Nc2cnn(C)c(=O)c2Cl)cc1 | 98.2%
O=Cc1cncc(-c2ccc3ncnc(N4CCc5cc(F)c(Cl)cc54)c3c2)c1 | 23.7%
N#CC1=C(c2cccs2)Nc2c(c(-c3ccccc3)nn2-c2ccccc2)C12C(=O)Nc1ccccc12 (stereo not given) | 17.3%
O=C(CSc1nc2sc3c(c2c(=O)n1-c1ccc(Cl)cc1)CCCC3)NNC(=O)c1ccc(F)cc1 | 74%
COc1ccc(-c2cc(-c3cc(OC)c(OC)c(OC)c3)[nH]c(=O)c2C#N)cc1 | 34.6%
CC(=O)Nc1cccc(-n2c(COc3ccc(Br)cc3)nc3ccccc32)c1 | 88.5% and 109%
Cc1cc(Cl)ccc1NC(=O)Nc1ccc(-c2ccc3c(c2)NC(=O)/C3=C\c2ccc[nH]2)cc1 | 26.4%
Nc1cc(-c2c[nH]c3ccc(Br)cc23)nc2cc(-c3c[nH]c4ccccc34)nn12 | -60.5% (active)
CCc1ccc(SC2c3cc(OC)ccc3Oc3nc(N)c(C#N)c(N)c32)cc1 (stereo not given) | -52% (active)
COc1ccc(C(=O)NNC(=O)CSc2nc3sc4c(c3c(=O)n2-c2ccc(Cl)cc2)CCCC4)cc1 | 72.5%
CNc1nc2ccccc2n2c(-c3ccc(O)c(O)c3)cnc12 | 42.2%
CN(CCSSCCN1CCOCC1)C(=O)Oc1cc2c(c3ccccc13)[C@H](CCl)CN2C(=O)c1cc2cc(OCCCN3CCC3)ccc2[nH]1 | -41.9% (active)
Cn1cc(-c2cc(N)n3nc(-c4c[nH]c5ccc(F)cc45)cc3n2)c2cccnc21 | -59.7% (active)
O=C(Cn1c(-c2ccccc2)nc2ccccc21)N=Nc1c(O)[nH]c2ccc(Br)cc12 | -59.4% (active)
O=C(NN1C(=O)/C(=C/C=C/c2ccc([N+](=O)[O-])o2)SC1=S)c1ccncc1 | -59.4% (active)
CCCCCCCCCc1ccc(C(=O)Nc2cc(C)ccc2C(=O)OC)cc1 | 99.1%

Structure (SMILES) | growth
COc1ccc(N=Nc2c(N)nn3c(-c4ccc([N+](=O)[O-])cc4)ccnc23)cc1 | 81.6%
COc1ccc2[nH]c(O)c(N=Nc3nc(-c4ccc(Cl)cc4)cs3)c2c1 | -21.5% (active)
C[C@@H](Nc1c(C#N)cnc2ccc(-c3cnc4[nH]ncc4c3)cc12)c1ccccc1 | 10.9%
CS(=O)(=O)Nc1cccc(-n2c(COc3ccc(OC(F)(F)F)cc3)nc3ccccc32)c1 | 62.2% and 85%
Cc1cc(C(NC(=O)CCCCCNc2cccc3c2C(=O)N(C2CCC(=O)CC2=O)C3=O)c2cccc(N(C)C)c2)c(O)c2ncccc12 (stereo not given) | 4.11% (active)
COc1ccc(S(=O)(=O)Nc2ccc(-c3ccc4c(c3)NC(=O)/C4=C\c3ccc[nH]3)cc2)cc1OC | -21% (active)
COc1ccc(-c2nc3ccccc3n2CC(=O)N=Nc2c(O)[nH]c3ccc(OC)cc23)cc1 | -72.5% (active)
Cc1ccc(C(C(=O)NC2CCCCC2)N(Cc2ccccc2Cl)C(=O)c2ccc(CN3CCOCC3)o2)o1 (stereo not given) | 99.9%
COc1ccc(N=Nc2c(N)nn3c(-c4ccc(OC)c(OC)c4)ccnc23)cc1 | 62%
Cc1ccc(Cl)cc1NC(=O)N/C(N)=N/c1nc2ccccc2s1 | 32.4%
N#Cc1cc(-c2ccnc(Nc3ccc(N4CCN(C5COC5)CC4)cc3)n2)ccc1N1CCCC1 | 91%
COc1ccc(-c2nc3ccc(-c4nnc(SCC(=O)Nc5ccc(/C(C)=N\O)cc5)o4)cc3[nH]2)cc1 | 53.1%
O=C1/C(=C/c2cnc(-c3ccccc3)s2)SC(=S)N1Cc1ccc2c(c1)OCO2 | 47.4%
Cc1nn(-c2ccccc2)c2ncn(CC(=O)N/N=C/c3ccccc3O)c(=O)c12 | 22.9%
COc1ccc(C2=NN(C(=O)[C@H]3[C@@H](c4ccco4)c4sc(=O)[nH]c4S[C@@H]3C)C(c3ccc4ccccc4c3)C2)cc1 (stereo not given in full) | 9.22% (active)
CCc1ccccc1NC(=O)N/C(N)=N/c1nc2ccccc2s1 | 55.8%
O=C(Nc1ccc(Cl)c(C(F)(F)F)c1)N1CCN(c2cc(-c3cn(-c4ccccc4)nc3-c3cccc(O)c3)ccn2)CC1 | -1.78% (active)
